In the library only some 21% were active in any assay of this set; here they are far more common.
Pf growth 96h: inhibits malaria parasite growth, 96 h | P. falciparum luciferase reporter growth, 96 h | Potency, µM (top dose mostly 28.7 µM), for inactives: at the top dose activity change, negative = inhibition, actives largely listed as inhibitors | 320,000 compounds, 6.9% hits | AID 504834; further: potency means the concentration at half of the fitted maximal effect; on the % scale 0 is the no-effect control and ±100 the full control effect
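Two parasite generations (96 h, 37 C, 5% CO2) of compound exposure in infected erythrocytes (0.05% parasitemia, 2% hematocrit). Luciferase-reporter P. falciparum; decreased luminescence indicates inhibited growth, aimed at apicoplast-acting delayed death.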
AMA1 RON2 block: disrupts binding of P. falciparum AMA1 to RON2 | AlphaScreen AMA1-biotinylated RON2 peptide binding | Potency, µM (highest dose often 58.2 µM), for the others: at the top dose activity change, negative = inhibition, usual class: inhibitors | 360,000 compounds, 0.2% hits;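 further: potency means the concentration at half of the fitted maximal effect; 0% = vehicle wells and -100% = peptide control; nearly all actives have a fitted effect of over 45% in size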
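AMA1 (3D7) with his tag at 25 nM final met compounds first, then biotinylated RON2 peptide at 25 nM; detection used donor plus acceptor beads, 10 µg/mL apiece, read by AlphaScreen after 30 min at room temperature.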
Shiga toxin inh: blocks Shiga toxin action in Vero cells | AID 2315 | 290,000 compounds, 9.2% hits | Vero cells, Shiga toxin protein synthesis inhibition reporter | inhibition, % at 38.7 µM; in the data active means inhibition mostly above about 28%, no sharp cut-off; inactive means mostly below about 43%; further: 0% is about no effect
HCV inh: inhibitors of hepatitis C virus infection; AID 651820; Huh7.5.1 HCVcc-Cre infection, luciferase reporter, 44 h; Potency, µM (highest dose often 41.8 µM), without a hit: at the top dose activity change, negative = inhibition, hits mostly inhibitors; 340,000 compounds, 3.4% hits; further: potency means the concentration at half of the fitted maximal effect; on the % scale 0 is the no-effect control and ±100 the full control effect
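HCVcc-Cre virus at an moi near 0.5 was added right after compound to cells cultured 4 h from seeding (1,000 cells/well). Luciferase activity was determined 44 h later, 15 min after substrate addition at RT.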
Pf growth 48h: P. falciparum growth inhibition at 48 hours (one generation); P. falciparum luciferase growth in erythrocytes, 48 h; Potency, µM (series often up to 28.7 µM), inactives show top-dose activity change, negative = inhibition, usual class: inhibitors; 310,000 compounds, 5.9% hits; AID 504832; further: potency means the concentration at half of the fitted maximal effect; on the % scale 0 is the no-effect control and ±100 the full control effect
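A one-generation exposure of luciferase-tagged malaria parasites in RPMI 1640/Albumax erythrocyte culture, 37 C and 5% CO2. Inhibition is inferred from decreased luminescence after adding detection reagent.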
CHX counter: counter-screen for Shiga toxin inhibitors: cycloheximide protein synthesis inhibition. max response, %. cell reporter, cycloheximide protein synthesis inhibition counterscreen. 300,000 compounds, 12% hits; in the data active means max response mostly above about 13%, no sharp cut-off; inactive means mostly below about 14%; further: read at 38.3 µM for the half of the compounds with a filed dose; 0% is about no effect
Numbers without * were called inactive; i = inactive; ? = inconclusive; / = no result given; [ ] = dose if it differs, or a comment. Unless noted, the call rests on the fitted dose curve; in most records, active means well fitted curve in the direction sought with a large enough effect; inconclusive means small, poorly fitted or top-dose-only effect, or another doubt; inactive means no such curve, though single readings can be large; an effect the other way counts as inactive or inconclusive.

SMILES | Pf growth 96h | AMA1 RON2 block | Shiga toxin inh | HCV inh | Pf growth 48h | CHX counter
O=C(NC1CCSC1=O)c1ccc(Oc2cccc(C(F)(F)F)c2)nc1 (configuration not stated) | 14.2% | 4.0% | -23.0 | 5.3% | -16.6% | -1.6
N#CC(C#N)=C(N)Nc1cccc(Cl)c1 | -0.3% | -10.2% | 7.1 | 17.5% | -5.3% | 1.5
COc1ccc(CCC(=O)NNC(=O)Nc2cccc(Cl)c2)cc1 | 51.8% | 132.6% | -3.6 | 12.1% | 11.6% | 8.9
NC(=O)c1sc(-c2ccsc2)cc1NS(=O)(=O)c1ccc(C(F)(F)F)cc1 | 31.7% | -15.1% | -9.1 | -1.7% | 9.0% | 7.6
O=C(c1ccco1)N1CCc2[nH]nc(-c3ccccc3)c2C1 | ? | 5.8% | -4.6 | 7.8% | 1.8% | -2.0
Cc1ccc(C23OC(=O)C(C)(C)C2OC(=O)C3(C)C)cc1 (configuration not stated) | 13.1µM* | -3.0% | -5.4 | 3.0% | 9.28µM* | 6.9
CN(C)[C@H]1CCN([C@H]2CS(=O)(=O)N[C@@H]2COCc2ccccc2)C1 | / | 17.1% | / | / | / | /
CCN(CC)S(=O)(=O)c1ccc(-c2nnco2)cc1 | 13.1µM* | 12.1% | -3.1 | 7.6% | -26.0% | 7.8
O=C1NC(=O)N(Cc2ccccc2)C(=O)/C1=C\C=C\c1ccco1 | ? | -27.1% | 37.1 | -14.6% | 14.2% | 29.7*
COc1cc([N+](=O)[O-])ccc1NC(=S)NNC(=O)CCC(=O)Nc1ccccc1Cl | 23.4% | 93.2% | 28.3* | -5.8% | 58.3% | 32.6*
CCO[C@@H]1OC(C(=O)N2CCN(Cc3ccccc3)CC2)=C[C@H](c2ccccc2)[C@H]1CCCO | ? | 6.3% | -18.3 | -19.5% | ? | 0.9
O=C1c2ccccc2-c2cccc(C(=O)N3CCN(C(=O)c4ccccc4)CC3)c21 | -3.4% | -1.6% | -5.9 | -6.4% | 0.3% | -5.6
O=S(=O)(NCc1cn2ccsc2n1)c1cccs1 | 88.1% | -3.8% | 20.6 | 2.2% | 39.5% | 23.4*
CC(NC(=O)C(=O)NCCN1CCN(C(=O)c2ccc([N+](=O)[O-])cc2)CC1)c1ccccc1 (configuration not stated) | 13.4% | 7.7% | -3.2 | -17.5% | ? | -3.7
COc1ccc(-c2c(=O)n(OCc3nc4ccccc4[nH]3)c3ccccc3[n+]2[O-])cc1 | 0.0% | 7.4% | 32.6 | -9.8% | ? | 28.7*
Clc1ccc(SCc2cc(-c3ccccc3)on2)cc1 | 27.5% | 26.8% | 28.3 | 2.2% | 39.5% | 6.5
Cc1ccc(C(=O)NCC(c2ccco2)N2CCOCC2)cc1 (configuration not stated) | 6.57µM* | 6.7% | / | -3.4%[8.37 µM] | ? | /
CCOC(=O)/C=C(\C)Sc1cc(O)c2ccccc2c1O | 1.65µM* | -16.2% | 58.5* | ? | 1.47µM* | 30.6*
CCCCc1nc(SCC(=O)N2CCOCC2)c2c(=O)n(C)c(=O)n(C)c2n1 | 10.4% | -10.9% | -1.3 | -9.9% | 12.0% | -0.9
CC1S/C(=N/N=C/c2ccco2)N(Cc2ccccc2)C1=O (configuration not stated) | -9.8% | -10.1% | 99.5* | -8.8% | -12.8% | 34.9*
COc1ccc(-n2nc(C(=O)NCC(=O)NCc3ccccc3OC)c3ccccc3c2=O)c(OC)c1 | ? | 15.0% | -7.0 | -18.3% | ? | 6.9
CCCCCCCCCCCCCC(=O)OC(C)C | -20.2% | / | / | / | -10.7% | /
COc1ccc(CCNC(=O)CC2SC(N)=NC2=O)cc1OC (configuration not stated) | 13.7% | 2.5% | 8.7 | 3.3% | -11.0% | -2.5
COc1cc(CNC(C)C23CC4CC(CC(C4)C2)C3)ccc1OCC(=O)NC(C)(C)C (configuration not stated) | -0.7% | -12.0% | 3.6 | ? | 10.4µM* | -3.9
Cc1ccc(NC(=O)CN2C(=O)CN(C)C2=O)cc1S(=O)(=O)N1CCCCC1 | -27.6% | 18.3% | 27.6 | -25.9% | -5.5% | 8.7
N=c1n(CCO)c2ccccc2n1CCOc1ccccc1 | ? | 12.1% | -13.1 | -12.7% | -10.0% | -2.7

Screening results as filed in PubChem.
